Assay [1] in a line: cAMP Responsive Elements (CRE) small molecule antagonists, cell-based qHTS assay: qHTS cell viability counter screen (AID 2060913). Also: nearly all actives have a fitted effect of over 40% in size. In a few lines:
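HEK293T CRE-bla, 2,000 cells/well, 18 h preincubation; cpd in DMSO + NKH477 0.25 uM final, 3 h 37 C/5% CO2; LiveBLAzer 2 h RT, then CellTiter-Glo 30 min RT, luminescence.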
Background: Quantitative high-throughput screening tests each substance at several concentrations.

The nature of assay [2]: cAMP Responsive Elements (CRE) small molecule agonists, cell-based qHTS assay: qHTS cell viability counter screen (AID 2060914). Also: nearly all actives have a fitted effect of over 50% in size. In a few lines: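 In the same wells as the reporter read, viability of CRE-bla HEK 293T cells was quantified by CellTiter-Glo luminescence after a 3 h compound exposure.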

Records with an inconclusive call do not appear. A call without a number means that no potency is given here. Activity calls are given as the source filed them. Calls follow the shape of the dose curve; as a rule, active = well fitted cell-killing curve with a large enough effect in the repeat runs; inconclusive = weak or mixed curves, or effect the other way; inactive = flat fitted curve, though single readings scatter.

As to `CCCCCCCCCCCC(=O)[O][Sn]([CH2]CCC)([CH2]CCC)[O]C(=O)CCCCCCCCCCC`, the Potency result in assay [1] and in assay [2] was “inactive” throughout.
As for `CCCCCCCCS(=O)(=O)O`, the Potency entry in assay [1] and in assay [2] was “inactive” each time.
Take `C/C=C/C(=O)C1=C(C)C=CCC1(C)C`: the Potency result in assay [1] and in assay [2] was “inactive” each time.
Consider `OCc1cccnc1`, for which the Potency result in assay [1] and in assay [2] was “inactive” in each case.
For the compound `CCCCCCCCCCC(CO)CCCCCCCC` (centres undefined), the Potency result in assay [1] and in assay [2] was “inactive” each time.
As to `CC(C)CO`, the Potency entry in assay [1] and in assay [2] was “inactive” each time.
On to `Cc1c[nH]c(=S)[nH]c1=O`, for which the Potency entry in assay [1] and in assay [2] was “inactive” throughout.
